{"source": "PubChem BioAssay", "note": "The source made the active and inactive calls. No rule for the calls is given here.", "data": [{"target": "Pantothenate synthetase (Mycobacterium tuberculosis (strain ATCC 25618 / H37Rv)) (UniProt P9WIL5)", "sequence (P9WIL5 whole entry, looked up)": "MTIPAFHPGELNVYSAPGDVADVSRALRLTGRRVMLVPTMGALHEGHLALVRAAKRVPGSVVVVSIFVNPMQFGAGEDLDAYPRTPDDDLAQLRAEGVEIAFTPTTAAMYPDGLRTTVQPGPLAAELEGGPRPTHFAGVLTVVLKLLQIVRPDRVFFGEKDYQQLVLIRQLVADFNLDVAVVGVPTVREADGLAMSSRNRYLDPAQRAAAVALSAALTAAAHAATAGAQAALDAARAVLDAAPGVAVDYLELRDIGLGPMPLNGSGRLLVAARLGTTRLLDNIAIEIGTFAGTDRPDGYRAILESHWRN", "assay": "Recombinant Mtb pantothenate synthetase (PanC) inhibitors, coupled enzyme, confirmatory (AID 375);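 also: 0% = full reaction with vehicle and 100% = no enzyme background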", "conditions": "coupled enzyme assay; at 10 µM, hits give high values", "values": [{"smiles": "CSc1nc(NC(C)(C)C)nc(Oc2ccc(=O)[nH]n2)n1", "inhibition": "0% (inactive)"}, {"smiles": "CCCCc1nc(NCCNC(=O)c2ccco2)c(C#N)c2c1CSC(C)(C)C2", "inhibition": "3% (inactive)"}, {"smiles": "COc1cccc(N2CCN(CC(=O)c3c[nH]c4ccc(OC)cc34)CC2C)c1", "note": "(stereo not given)", "inhibition": "2% (inactive)"}, {"smiles": "Cc1nc2ccc(S(=O)(=O)NC(C(=O)NCc3cccs3)C(C)C)cc2s1", "note": "(stereo not given)", "inhibition": "0% (inactive)"}, {"smiles": "O=C1CCc2nc3sc4c(c3c(=O)n2N1)CCCC4", "inhibition": "0% (inactive)"}, {"smiles": "CCNC(=O)N(C)c1nncnc1C(=O)NC", "inhibition": "0% (inactive)"}, {"smiles": "O=C(CCCCCN1C(=O)CCC1=O)NCc1ccccc1", "inhibition": "11% (inactive)"}, {"smiles": "O=C(NCCN1CCCCC1)c1ccc(=O)oc1", "inhibition": "7% (inactive)"}, {"smiles": "COc1ccc(NC(=O)CSc2nc3c(c(=O)n2-c2ccc(F)cc2)SCC3)c(OC)c1", "inhibition": "0% (inactive)"}, {"smiles": "CC(C)(C)c1nc(CN2CCOCC2)ccc1O", "inhibition": "1% (inactive)"}, {"smiles": "Cc1cc(NC(=O)C2CCCC2)nc2c1c(=O)oc1ccccc12", "inhibition": "12% (inactive)"}, {"smiles": "COc1ccccc1C(=O)N1CCN=C1SCc1cccnc1", "inhibition": "0% (inactive)"}, {"smiles": "CC(COc1ccccc1)N(CCCl)Cc1ccccc1", "note": "(stereo not given)", "inhibition": "0% (inactive)"}, {"smiles": "CCCCCC1NC(=O)NC1CCCCCC(=O)O", "note": "(stereo not given)", "inhibition": "0% (inactive)"}, {"smiles": "Cn1c(=O)cc(SCC(=O)NCC2CCCO2)c2ccc(Cl)cc21", "note": "(stereo not given)", "inhibition": "10% (inactive)"}, {"smiles": "O=S1(=O)CCC(NS(=O)(=O)/C=C/c2ccccc2)C1", "note": "(stereo not given)", "inhibition": "8% (inactive)"}, {"smiles": "COC(=O)Nc1ccccc1C(=O)N1CCCCC1", "inhibition": "0% (inactive)"}, {"smiles": "CCOc1ccc(C(=O)N2CCN(c3ccccc3)CC2)cc1OCC", "inhibition": "1% (inactive)"}, {"smiles": "CCCc1ccc(Oc2cn[nH]c2-c2ccc(O)c(C)c2O)cc1", "inhibition": "0% (inactive)"}, {"smiles": "CCOC(=O)C1(C(=O)OCC)C(c2ccccc2)CC(O)N1C(C)=O", "note": "(stereo not given)", "inhibition": "0% (inactive)"}, {"smiles": "O=C(Cn1nnc2ccccc2c1=O)NC1CCCc2ccccc21", "note": "(stereo not given)", "inhibition": "5% (inactive)"}, {"smiles": "CCCOc1cccc(C(=O)Nc2cc(NC(=O)c3ccco3)ccc2OC)c1", "inhibition": "0% (inactive)"}, {"smiles": "O=C(CSc1ccccc1C(=O)NCCCN1CCCC1=O)NCc1ccco1", "inhibition": "5% (inactive)"}, {"smiles": "CC(=O)Nc1ccc(NS(=O)(=O)C(F)(F)F)cc1", "inhibition": "0% (inactive)"}, {"smiles": "Cc1nc2ccc(C(=O)O)cc2c2c1CC(C)S2", "note": "(stereo not given)", "inhibition": "0% (inactive)"}, {"smiles": "C=CCn1c(=S)[nH]c2nc3c(cc2c1=O)COC(C)(C)C3", "inhibition": "16% (inactive)"}, {"smiles": "CCOc1ccc(-n2cc(C(=O)N3CCN(C)CC3)c3cc(OC)c(OC)cc3c2=O)cc1", "inhibition": "0% (inactive)"}, {"smiles": "COCCn1cc(C(=O)NCCCN2CCC(C)CC2)c2c3ccccc3n(C)c2c1=O", "inhibition": "2% (inactive)"}, {"smiles": "CCOc1c(C)cc2[nH]c(CCC(=O)O)nc2c1C", "inhibition": "0% (inactive)"}, {"smiles": "Cn1nnnc1SCSc1nnnn1C", "inhibition": "1% (inactive)"}, {"smiles": "CC(Sc1n[nH]c(=O)[nH]c1=O)C(=O)OCc1ccccc1", "note": "(stereo not given)", "inhibition": "2% (inactive)"}, {"smiles": "Cc1ccc(S(=O)(=O)N2CCCC2)cc1S(=O)(=O)N1CCCC1", "inhibition": "0% (inactive)"}, {"smiles": "O=C(NC1CC1)c1cccc(Nc2ccc(-c3ccc4c(c3)OCCO4)nn2)c1", "inhibition": "1% (inactive)"}, {"smiles": "CCOC(=O)Cc1csc(NC(=O)CSc2nnc(C3CC3)n2C)n1", "inhibition": "3% (inactive)"}, {"smiles": "c1ccc(CN2C3=NCCCN3c3ccccc32)cc1", "inhibition": "0% (inactive)"}, {"smiles": "COc1ccccc1-c1nnc(SCC(=O)NC2CCCCC2)o1", "inhibition": "0% (inactive)"}, {"smiles": "CCc1ccc(C2CC(c3cccc(OC)c3)n3nc(N)nc3N2)cc1", "note": "(stereo not given)", "inhibition": "3% (inactive)"}, {"smiles": "N=c1ncn(CC(O)CN2CCOCC2)c2nc(N3CCOCC3)[nH]c12", "note": "(stereo not given)", "inhibition": "0% (inactive)"}, {"smiles": "CC1CN(C2CCCCC2)c2nc3c(c(=O)[nH]c(=O)n3C)n2C1", "note": "(stereo not given)", "inhibition": "2% (inactive)"}, {"smiles": "O=c1c2c3c(sc2n2cnnc2n1CCc1ccccc1)CCCC3", "inhibition": "5% (inactive)"}]}]}
